According to PubChem BioAssay AID686979 (National Center for Advancing Translational Sciences (NCATS), 2013):
Among all 420,000 compounds or so, about 50,000 (12%) were called active. Inconclusive results (about 26%) are left out. Calls follow the shape of the dose curve; as a rule, active = well fitted inhibition curve with a large enough effect; inconclusive = small, poorly fitted or top-dose-only effect; inactive = flat fitted curve, though single readings scatter. The entries come from a sample that favours actives as a whole. A call without a number means that no potency is given here.

Experiment: qHTS for Inhibitors of human tyrosyl-DNA phosphodiesterase 1 (TDP1): qHTS in cells in presence of CPT; also: nearly all actives have a fitted effect of over 55% in size
Conditions: chicken DT40 Tdp1-/-;hTDP1 cells + 20 nM CPT, ATP luminescence, 48 h; series mostly up to 46.2 µM
Procedure, shortened: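 Chicken DT40 Tdp1-/- cells complemented with human TDP1, 400 cells/well, exposed to compounds plus 20 nM camptothecin for at least 48 h at 37 C; viability read as ATP content by CellTiter-Glo luminescence.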
Potency is read from the fitted curve at half-maximal effect.

SMILES | Potency
CCOC(=O)Cc1csc(NC(=O)CSc2nc(C)cc(=O)[nH]2)n1 | 23.1 µM (active)
CC1CCCCN1C(=O)Cn1c(=O)oc2cc(S(=O)(=O)N3CCCCC3)ccc21 (stereo not drawn) | inactive
Cc1c(C)n2c(SCC(=O)NC3CCCC3)nnc2[nH]c1=O | inactive
Cn1c(=O)c2ccccc2n(CC(=O)Nc2ccc3c(c2)OCCO3)c1=O | inactive
CCCCOC(=O)c1ccc(N2C(=O)CC(N3CCN(C/C=C/c4ccccc4)CC3)C2=O)cc1 (stereo not drawn) | inactive
Cc1ccc(-c2noc(-c3nnn(-c4cccc(C(F)(F)F)c4)c3N)n2)cc1 | inactive
CC1(C)Cc2nc3sc4c(SCC(=O)NC(c5ccccc5)c5ccccc5)ncnc4c3cc2CO1 | 8.2 µM (active)
Nc1nc(SC23CC4CC(CC(C4)C2)C3)ns1 | inactive
COc1ccc2c(c1OC)C(=O)OC2Nc1nc(-c2ccccc2)cs1 (stereo not drawn) | 2.31 µM (active)
CCCC(=O)Nc1nc2ccc(NC(=O)c3c(F)c(F)c(OC)c(F)c3F)cc2s1 | 0.92 µM (active)
CN1C(=O)c2[nH]nc(-c3ccc(F)cc3)c2C1c1ccccn1 (stereo not drawn) | inactive
O=S(=O)(Cc1nnnn1-c1ccc(Br)cc1)c1ccc(F)cc1 | inactive
COC(=O)c1cc(=O)n(-c2c(Cl)cc(C(F)(F)F)cc2Cl)[nH]1 | inactive
CCCCNC(=O)OC1CC2CC1[C@H]1CCCCN1C2=O (stereo partly drawn) | inactive
Cc1oc2ccc(O)c(CN3CCOCC3)c2c1C(=O)Nc1cccc(Cl)c1C | 11.6 µM (active)
COc1ccc(CCNC(=O)Cn2c(=O)n(-c3ccccc3)c(=O)c3c(C)c(C)sc32)cc1OC | inactive
Cc1cc(C)cc(NC(=O)c2cccc(NC(=O)C3C4CC5OC(=O)C3C5C4)c2)c1 (stereo not drawn) | inactive
CCOC(=O)C1CCN(C(c2ccc(F)cc2)c2sc3nc(-c4ccco4)nn3c2O)CC1 (stereo not drawn) | inactive
C/C(=N\NS(=O)(=O)c1cccc([N+](=O)[O-])c1)c1cc2ccccc2o1 | inactive
CC(=O)N/C(=N/c1nc(C)cc(C)n1)Nc1ccc(F)cc1F | inactive
COc1ccc(CN2CC[C@H]3C=CC[C@@H](C(=O)N4CCOCC4)[C@H]3C2=O)cc1OC | inactive
Cc1ccc(NC(=S)NC(NC(=O)Cc2cccc3ccccc23)C(Cl)(Cl)Cl)cc1 (stereo not drawn) | inactive
O=c1cc(-c2ccccc2)nc(N2CCCCC2)[nH]1 | inactive
Cn1c(CCNS(=O)(=O)c2ccc(F)cc2)nnc1SCc1cccnc1 | inactive
COc1ccc(Nc2nc(NCc3ccco3)nc(N/N=C/c3ccccc3Cl)n2)cc1 | 20.6 µM (active)
CCCCNC(=O)CCn1nc(-c2ccc(Cl)cc2)ccc1=O | inactive

SMILES | Potency
Cc1nc(NC(=O)c2ccc3c(c2)OCCO3)ccc1Br | inactive
C=CCNC(=O)c1ccccc1SCc1c(C)noc1C | inactive
Cc1ccccc1OC/C(O)=C(\C#N)c1nc2ccccc2[nH]1 | inactive
O=C(CN1CCN(C2CCCCC2)CC1)Nc1ccccc1N1CCCCC1 | 29.1 µM (active)
Cc1cccc(NC(=O)CSC(N)=O)c1C | 25.9 µM (active)
Cc1ccc(NC(=O)CN(C)Cc2ccc(F)cc2)c([N+](=O)[O-])c1 | inactive
CN(C)C(=O)c1cccc(-c2cnc3sc(NCc4ccc5c(c4)OCO5)nn23)c1 | 16.4 µM (active)
Cc1cccc(OC(C)C(=O)N2CCc3ccccc3C2)c1 (stereo not drawn) | inactive
CCCCNC(=O)C(C)N(CCN(C)C)C(=O)CCCN1C(=O)NC(c2ccc(Cl)cc2)C(C(=O)OCc2ccccc2)=C1C (stereo not drawn) | 20.6 µM (active)
CCOC(=O)c1sc(NC(=O)C(CC)Sc2nccn2C)nc1C (stereo not drawn) | inactive
CC1=C(C(=O)N2CCOCC2)CC(CC(=O)NCc2cccs2)C(=O)N1CCCN1CCCC1=O (stereo not drawn) | inactive
Cc1ccc2oc3c(c(=O)c2c1)C(c1ccc(O)cc1)N(Cc1ccc2c(c1)OCO2)C3=O (stereo not drawn) | 14.6 µM (active)
CN(C)S(=O)(=O)c1ccc(N2CCCC2)c(C(=O)NCc2ccccc2)c1 | inactive
CCCNC(=S)NC1CC2CCCC(C1)N2CC(C)C (stereo not drawn) | inactive
CCN(CC)CCCC(C)n1c2nc(=O)[nH]c(=O)c-2nc2cc(Cl)ccc21 (stereo not drawn) | 8.2 µM (active)
COc1ccc2c(c1)CCc1cnc(-n3ncc(C(=O)NCCN4CCOCC4)c3C)nc1-2 | inactive
Cc1ccc2nc(NC(=O)CSc3nc(=O)n(CCCN(C)C)c4c3CCC4)sc2c1 | 9.2 µM (active)
O=C(NCc1ccc(F)cc1)C1CCC(CNc2c(N3CCOCC3)c(=O)c2=O)CC1 (stereo not drawn) | inactive
c1ccc(C2CNCc3c2ccc2ccccc32)cc1 (stereo not drawn) | 14.6 µM (active)
Cc1ccc(SCC(=O)Nc2ccc3oc(-c4ccccc4C)nc3c2)cc1 | inactive
O=C(O)CCC(=O)NCc1ccc(C(=O)O)cc1 | inactive
CC(C)CC(=O)NC(=S)NCc1ccccc1 | inactive
O=C(NCCc1ccccc1)c1cnc2sc(N3CCCC3)nn2c1=O | 16.4 µM (active)
Cc1ccc(C(=O)N/C(=C/c2cccnc2)C(=O)O)cc1 | inactive
COc1ccccc1CNc1ncncc1-c1cccc(NS(C)(=O)=O)c1 | inactive
COc1ccc(C)cc1Nc1nc(C)nc2c1oc1ccccc12 | inactive

SMILES | Potency
CN1CN(C)c2ccc([N+](=O)[O-])c3cccc1c23 | inactive
CN1c2ccc(C=O)c3c(C=O)ccc(c23)N(C)C1(C)C | 20.6 µM (active)
COc1ccc(C)cc1NC(=O)CSc1nnc2ccc(-c3ccccn3)nn12 | inactive
O=C(COc1ccc(Cl)cc1[N+](=O)[O-])N1CCCCC1 | inactive
COc1cccc(NC(=O)COC(=O)/C=C/c2ccco2)c1 | inactive
S=c1[nH]nc(-c2cccs2)n1/N=C/c1cccs1 | inactive
Cc1noc(C)c1-c1cc(NCc2cccnc2)ncn1 | inactive
O=C(COC(=O)c1c(Cl)cccc1Cl)Nc1cccc(S(=O)(=O)NC2=NCCCCC2)c1 | inactive
CC1(C)O[C@@H]2[C@H](O1)[C@@H](CO)O[C@H]2n1c(N2CCCCC2)nc2c(N)ncnc21 | inactive
CN(Cc1ccccc1)C(=O)C(=O)c1cn(CC(=O)N2CCCC2)c2ccccc12 | inactive
C/C(=N\NC(=O)C(N)=O)c1ccc2c(c1)OCCO2 | inactive
NC(=O)C1(N2CCCC2)CCN(Cc2ccccc2)CC1 | inactive
COc1cc(S(=O)(=O)Nc2ncn[nH]2)ccc1Cl | inactive
COc1c(O)ccc2c1CN1CCc3cc4c(cc3C1C2)OCO4 (stereo not drawn) | 14.6 µM (active)
CCN(CC)S(=O)(=O)c1ccc(-c2cn3ccc(C)cc3n2)cc1 | inactive
O=C(O)CC1(CC(=O)Nc2cccc(C(F)(F)F)c2)CCCC1 | inactive
COc1ccccc1NC(=O)COC(=O)COc1ccccc1F | inactive
O=S(=O)(c1cccc(-c2cn3ccccc3n2)c1)N1CCCC1 | inactive
COC1[C@H](OC(N)=O)C(O)[C@H](Oc2ccc3c(O)c(NC(=O)c4ccc(O)c(CC=C(C)C)c4)c(=O)oc3c2C)OC1(C)C (stereo partly drawn) | inactive
COc1ccc(NS(=O)(=O)c2cc3c(cc2C)N(C(C)=O)CCO3)cc1 | inactive
CNS(=O)(=O)c1ccc2c(c1)[nH]c(=S)n2C | inactive
CO[C@H]1[C@@H](O)[C@H](N)[C@@H](O[C@H]2O[C@H]([C@H](C)N)CC[C@H]2N)[C@H](O)[C@@H]1N(C)C(=O)CN | inactive
COc1ccc(CCNC(=O)Cc2ccc(C)cc2)cc1OC | inactive
CCc1c(C)sc(NC(=O)C2c3ccccc3Oc3ccccc32)c1C(=O)OC(C)C | inactive
CCOC(=O)N1CCN(c2c(NCCCN3CCCC(C)C3)c(=O)c2=O)CC1 (stereo not drawn) | inactive
O=C1/C(=C/c2ccc3c(c2)OCO3)Oc2cc(OCC(=O)N3CC(O)C[C@H]3C(=O)O)ccc21 (stereo partly drawn) | inactive

SMILES | Potency
CCCCc1nn2c(=O)cc(COC(=O)c3ccccc3NC(=O)C(C)(C)C)nc2s1 | inactive
COc1ccccc1C(=O)NCCn1cc(SCC(=O)NCc2ccco2)c2ccccc21 | inactive
Cn1c(SCC(=O)C(C)(C)C)nnc1-c1ccccn1 | inactive
Cn1c(=O)n(C)c2cc(S(=O)(=O)Nc3ccc(F)cc3)ccc21 | 16.4 µM (active)
CCC(CC)C(=O)N1CC(=O)Nc2ccc(Br)cc2C1c1ccccc1 (stereo not drawn) | 23.1 µM (active)
N#Cc1ccc(CN2CCCC3(CCN(C(=O)c4ccco4)CC3)C2)cc1 | inactive
COc1cc2nc(N3CCCN(C)CC3)nc(NC(C)C)c2cc1OC | 12.6 µM (active)
O=C(NCc1ccccc1)C1CCCN(c2nc3ccsc3c(=O)s2)C1 (stereo not drawn) | inactive
CC(C)CC(=O)NC(=S)Nc1cc(C(=O)O)ccc1Cl | inactive
COCc1cccc(-c2csc(C(O)c3ccc(F)cc3)n2)c1 (stereo not drawn) | 16.4 µM (active)
COc1cccc(C(=O)NCCSc2ccc(Br)cc2)c1 | inactive
Cc1ccc(C)c2sc(NC(=O)c3ccc(S(=O)(=O)N4CCCC4)cc3)nc12 | 29.1 µM (active)
CCOc1cc(NC(=O)c2ccccc2C(=O)O)c(OCC)cc1NC(=O)c1ccccc1F | inactive
COc1ccc(CCNC(=S)N2CCN(S(=O)(=O)c3ccc(Cl)cc3)CC2)cc1 | inactive
Cc1ccc(S(=O)(=O)N(C)C)cc1NC(=O)c1ccc(-n2cncn2)c([N+](=O)[O-])c1 | inactive
Cc1ccc(Cc2c(-c3ccco3)nc3ccc(Cl)cn23)cc1 | 8.2 µM (active)
COc1cccc(OCc2nnc3n2N=C(c2ccccc2)C(CC(=O)O)S3)c1 (stereo not drawn) | inactive
CCC(=O)N1CCC(C)(C(=O)Nc2cc(OC)c(OC)c(OC)c2)C1 (stereo not drawn) | inactive
CCC(C)(C)NC(=O)C1c2ccccc2Oc2ccccc21 | inactive
CCCNC(=O)C1CC(=O)N(c2ccc(OCc3ccccc3)cc2)C1 (stereo not drawn) | inactive
O=C(Nc1ccc(-c2nc3cc(NC(=O)c4ccccc4Cl)ccc3o2)cc1)c1ccccc1Cl | 7.31 µM (active)
CCC(=O)Nc1nnc(S(=O)(=O)N(CC(C)C)c2ccccc2)s1 | inactive
Cc1ccnc(NC(=O)CCCOc2ccccc2)c1 | inactive
Oc1cccc(C2c3[nH]c4ccccc4c3CCN2Cc2cnn(-c3ccccc3)c2)c1 (stereo not drawn) | inactive
COc1ccc(C(CNC(=O)COc2ccccc2OC)N2CCCCC2)cc1 (stereo not drawn) | inactive
